The values that follow come from PubChem BioAssay (NCI).

SMILES strings stand for the structures. About 83,000 compounds went through this panel and 20% of them were active in at least one assay; those are over-represented in the sample as a whole.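 Single-concentration screen, 48 h exposure, 96-well plates. Endpoint: percent growth. Below 10 = active.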 Unmarked numbers belong to inactive results. Calls of active or inactive are those of the source.

Among the test systems are SR leukemia; RPMI-8226 leukemia; OVCAR-8 ovarian; OVCAR-5 ovarian; OVCAR-4 ovarian; SK-OV-3 ovarian; IGROV1 ovarian; OVCAR-3 ovarian; HS 578T breast; NCI/ADR-RES ovarian.
What all share (assay): NCI-60 one-dose screen, 48 h (100 = growth as untreated, 0 = no growth, -100 = all killed)
Settings in all cases: 10 µM

For the compound `CC(C)c1ncc(CO)n1Cc1c(Cl)cccc1Cl`, the growth with SR leukemia is 97.4%; in the assay with RPMI-8226 leukemia, 97.6%; in the assay with OVCAR-8 ovarian, 105%; in the assay on OVCAR-5 ovarian, 106%; in the assay with OVCAR-4 ovarian, 116%; with SK-OV-3 ovarian, 99.5%. Besides, the growth is 100% with IGROV1 ovarian, 105% in the assay on OVCAR-3 ovarian, 104% in the assay on HS 578T breast and 110% in the assay on NCI/ADR-RES ovarian.
Consider `CCN(CC)CCOC(=O)c1ccc(N=Nc2ccc(O)c(OC)c2)cc1`, for which the growth is 84.8% with SR leukemia; 99.7% in the assay with RPMI-8226 leukemia; 95.1% in the assay on OVCAR-8 ovarian; 95.4% in the assay with OVCAR-5 ovarian; 111% in the assay with OVCAR-4 ovarian; 105% in the assay with SK-OV-3 ovarian. Moreover, the growth in the assay on IGROV1 ovarian was 104%; with OVCAR-3 ovarian, 98.6%; in the assay on HS 578T breast it was 98.7%; in the assay with NCI/ADR-RES ovarian it was 101%.
For the compound `Oc1[nH]c2ccccc2c1/C=c1/cc2c(c(-c3ccc(C(F)(F)F)cc3)n1)=Nc1ccccc1-2`, the growth was 4.59% (active) in the assay with SR leukemia; 12% in the assay with RPMI-8226 leukemia; 63.5% in the assay with OVCAR-8 ovarian; 70.5% in the assay with OVCAR-5 ovarian; 50.5% in the assay with OVCAR-4 ovarian; 79% in the assay on SK-OV-3 ovarian. The growth was 71.2% in the assay on IGROV1 ovarian, 20.2% with OVCAR-3 ovarian, 74.8% in the assay with HS 578T breast and 31.7% in the assay on NCI/ADR-RES ovarian.
Take `CC(=O)c1ccc(NCn2nc(-c3ccc(Cl)cc3)oc2=S)cc1`: the growth with SR leukemia was 85.1%; in the assay on RPMI-8226 leukemia, 105%; in the assay on OVCAR-8 ovarian it was 105%; in the assay with OVCAR-5 ovarian, 85.2%; in the assay with OVCAR-4 ovarian, 113%; in the assay on SK-OV-3 ovarian it was 94.4%. Besides, the growth with OVCAR-3 ovarian is 108%; in the assay with HS 578T breast, 96.2%; in the assay with NCI/ADR-RES ovarian, 101%.
On to `O=S(=O)(NC1c2ccccc2Oc2ccccc21)c1ccccc1`, for which the growth in the assay with SR leukemia is 58.3%; with RPMI-8226 leukemia, 94.1%; with OVCAR-8 ovarian, 88.8%; in the assay on OVCAR-5 ovarian, 101%; with OVCAR-4 ovarian, 88.6%; with SK-OV-3 ovarian, 99.6%. In addition, the growth with IGROV1 ovarian was 97.3%; in the assay with OVCAR-3 ovarian, 97.6%; in the assay with NCI/ADR-RES ovarian it was 90.9%.
Turning to `CCN(CCCNC(=O)Cc1cc(=O)oc2cc(N(C)C)ccc12)CCNc1ccnc2cc(Cl)ccc12`, the growth in the assay on SR leukemia is 1.46% (active); in the assay with RPMI-8226 leukemia, 54.7%; in the assay with OVCAR-8 ovarian, 83.9%; in the assay on OVCAR-5 ovarian it was 109%; with OVCAR-4 ovarian it was 81.7%; with SK-OV-3 ovarian it was 116%. The growth in the assay on OVCAR-3 ovarian is 106%; with HS 578T breast, 98.3%; in the assay on NCI/ADR-RES ovarian, 109%.
As for `COc1cc(/C=C/C(=O)c2cc(-c3ccccc3)ccc2O)cc(OC)c1OC`, the growth was 43.4% with SR leukemia; 12.3% in the assay on RPMI-8226 leukemia; 60.8% in the assay on OVCAR-8 ovarian; 93.1% in the assay on OVCAR-5 ovarian; 68% with OVCAR-4 ovarian; 71.3% in the assay on SK-OV-3 ovarian. For the same compound, the growth in the assay with OVCAR-3 ovarian was 77.2%; with HS 578T breast it was 82.3%; with NCI/ADR-RES ovarian, 69.4%.
As to `Nc1cc(O)cc(O)c1`, the growth with SR leukemia is 91.7%; with RPMI-8226 leukemia it was 109%; with OVCAR-8 ovarian, 104%; in the assay on OVCAR-5 ovarian, 89.6%; in the assay with OVCAR-4 ovarian, 94.1%; with SK-OV-3 ovarian, 99.3%. The growth in the assay on IGROV1 ovarian is 100%; in the assay on OVCAR-3 ovarian it was 108%; in the assay with NCI/ADR-RES ovarian it was 99.7%.
As to `O=C(O)c1ccccc1C(=O)c1cccc2c(F)cccc12`, the growth in the assay on SR leukemia is 115%; with RPMI-8226 leukemia it was 104%; in the assay on OVCAR-8 ovarian it was 99%; with OVCAR-5 ovarian, 110%; in the assay with OVCAR-4 ovarian, 98.4%; with SK-OV-3 ovarian, 109%. Moreover, the growth with OVCAR-3 ovarian is 117%; with HS 578T breast, 126%; with NCI/ADR-RES ovarian, 104%.
For the compound `Cn1c(=O)c2[nH]c(C(O)c3ccc(Cl)cc3)nc2n(C)c1=O` (stereo unspecified), the growth in the assay on SR leukemia was 104%; in the assay with RPMI-8226 leukemia it was 90.6%; in the assay on OVCAR-8 ovarian it was 97.8%; in the assay with OVCAR-5 ovarian, 99.6%; in the assay on OVCAR-4 ovarian it was 91.3%; with SK-OV-3 ovarian, 101%. In addition, the growth with IGROV1 ovarian is 111%; with OVCAR-3 ovarian, 109%; in the assay on HS 578T breast it was 87.9%; in the assay on NCI/ADR-RES ovarian, 97.9%.
As for `CC(=O)O[C@H]1CC[C@@]2(C)[C@@H](CC[C@@H]3[C@@H]2CC[C@]2(C)C=C(C=O)C[C@@H]32)C1`, the growth in the assay on SR leukemia was 2.16% (active); in the assay on RPMI-8226 leukemia, 8.64% (active); with OVCAR-8 ovarian it was 24.9%; with OVCAR-5 ovarian, 71.8%; in the assay with OVCAR-4 ovarian it was 70.4%; in the assay on SK-OV-3 ovarian, 113%. Besides, the growth in the assay on OVCAR-3 ovarian is 57.8%; in the assay on HS 578T breast, 105%; in the assay with NCI/ADR-RES ovarian it was 70.5%.
Regarding `Nc1nsc(C(=O)c2ccc(O)cc2)n1`, the growth with SR leukemia is 99.2%; in the assay with RPMI-8226 leukemia, 90.7%; in the assay on OVCAR-8 ovarian, 91.1%; with OVCAR-5 ovarian, 93.6%; in the assay with OVCAR-4 ovarian, 105%; in the assay with SK-OV-3 ovarian it was 92.8%. The growth is 95.2% with OVCAR-3 ovarian, 98.1% in the assay with HS 578T breast and 103% with NCI/ADR-RES ovarian.
As for `Cc1ccc2nc(-c3ccc(OCC(=O)N=Nc4c(O)[nH]c5ccccc45)cc3)[nH]c2c1`, the growth with SR leukemia was -17.5% (active); in the assay on RPMI-8226 leukemia, 25.7%; in the assay on OVCAR-8 ovarian it was 18.5%; in the assay on OVCAR-5 ovarian it was 104%; with OVCAR-4 ovarian, 11.6%; with SK-OV-3 ovarian, 99.5%. Besides, the growth was 26.5% in the assay on OVCAR-3 ovarian, 91.5% in the assay with HS 578T breast and 89.9% in the assay with NCI/ADR-RES ovarian.
With `COc1ccc2oc(=O)cc(C3c4ccc([nH]4)C(c4cc(=O)oc5ccc(OC)cc45)c4ccc([nH]4)C(c4cc(=O)oc5ccc(OC)cc45)c4ccc([nH]4)C(c4cc(=O)oc5ccc(OC)cc45)c4ccc3[nH]4)c2c1` (stereo unspecified), the growth in the assay on SR leukemia was -15.9% (active); with RPMI-8226 leukemia, -6.88% (active); with OVCAR-8 ovarian, -10.9% (active); with OVCAR-5 ovarian, 3.08% (active); in the assay with OVCAR-4 ovarian, 0.347% (active); with SK-OV-3 ovarian, 0.72% (active). In addition, the growth was 19.7% in the assay with IGROV1 ovarian, -85.2% (active) in the assay on OVCAR-3 ovarian, 8.18% (active) in the assay on HS 578T breast and 5.87% (active) with NCI/ADR-RES ovarian.
With `CCCCCCCCCCCCCCCC(=O)N1CCN(C)CC1`, the growth in the assay on SR leukemia is -3.08% (active); with RPMI-8226 leukemia, 71%; with OVCAR-8 ovarian, 86.3%; in the assay on OVCAR-5 ovarian, 86.3%; in the assay with OVCAR-4 ovarian, 87.6%; in the assay on SK-OV-3 ovarian, 84.9%. The growth in the assay on OVCAR-3 ovarian is 86.8%; in the assay with HS 578T breast it was 90.1%; in the assay with NCI/ADR-RES ovarian, 90.3%.
With `CCOC(=O)C(CCC1=NC(C)(C)CC(C)O1)C(=O)OCC` (stereo unspecified), the growth in the assay on SR leukemia is 68.6%; in the assay on RPMI-8226 leukemia it was 111%; in the assay on OVCAR-8 ovarian it was 85.5%; with OVCAR-5 ovarian, 62.5%; in the assay on OVCAR-4 ovarian it was 90.6%; with SK-OV-3 ovarian, 101%. Also, the growth in the assay on OVCAR-3 ovarian was 107%; in the assay on HS 578T breast, 95.3%; in the assay with NCI/ADR-RES ovarian, 83%.
Turning to `CN(C)Cc1cccs1`, the growth was 114% with SR leukemia; 102% in the assay on RPMI-8226 leukemia; 97% with OVCAR-8 ovarian; 98.5% with OVCAR-5 ovarian; 109% with OVCAR-4 ovarian; 87.8% with SK-OV-3 ovarian. Further, the results for the growth in the assay on OVCAR-3 ovarian, with HS 578T breast and in the assay on NCI/ADR-RES ovarian were 101%, 102% and 101%, respectively.
On to `CCCCn1c(=O)[nH]c2c(c1=O)C(c1ccc(Cl)cc1)c1c([nH]c(=O)n(CCCC)c1=O)N2`, for which the growth is 106% with SR leukemia; 104% in the assay with RPMI-8226 leukemia; 99.5% in the assay on OVCAR-8 ovarian; 99.5% with OVCAR-5 ovarian; 102% in the assay on OVCAR-4 ovarian; 94.7% with SK-OV-3 ovarian. The growth in the assay on OVCAR-3 ovarian is 115%; in the assay with HS 578T breast it was 106%; with NCI/ADR-RES ovarian, 98.6%.
Regarding `COc1cc(-c2cc(-c3ccc(C)cc3)nc3nc(N)[nH]c(=O)c23)ccc1Oc1ccnc2cc(Cl)ccc12`, the growth in the assay on SR leukemia was 50.9%; in the assay on RPMI-8226 leukemia, 60.1%; in the assay with OVCAR-8 ovarian it was 79.5%; with OVCAR-5 ovarian it was 115%; in the assay on OVCAR-4 ovarian it was 66.3%; in the assay on SK-OV-3 ovarian it was 95.3%. Besides, the growth in the assay with OVCAR-3 ovarian was 84.1%; in the assay with HS 578T breast it was 91.2%; in the assay on NCI/ADR-RES ovarian, 100%.
